# Assay results published in the supplement of paper PMC4237247.
# System: HeLa
# Test: percent cells in G2/M phase; higher = more G2/M arrest
# Conditions: 10 µM; 20 h; hit class: G2/M-phase inhibitor
# Experimental: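 HTS of 79,827 drug-like compounds at 10 uM. HeLa cells in 384-well plates were treated for 20 h, fixed, stained with Vybrant DyeCycle Green and scanned on an Acumen eX3 cytometer to give per-well cell cycle profiles. Only G2/M hits (>=67% G2/M) are listed.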
row,SMILES,percent cells in G2/M phase [%]
1,CN1Cc2c(ccc3c2OCO3)[C@@H]2[C@H]1c1cc3c(cc1C[C@@H]2O)OCO3 [Chelidonine monohydrate (+)],72
